Results as given in ChEMBL document CHEMBL1961873, “Compounds: GSK PKIS; Assays: Nanosyn kinase panel” (2012).

Key:
[1] = target: Serine/threonine-protein kinase 26 (Homo sapiens) (UniProt Q9P289); settings: at 1 µM;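 further: mean inhibition of MST4 kinase activity, reported from the GSK PKIS inhibitor-set screening panel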
[2] = target: Serine/threonine-protein kinase PAK 1 (Homo sapiens) (UniProt Q13153); settings: at 0.1 µM
[3] = target: Serine/threonine-protein kinase PAK 1 (Homo sapiens) (UniProt Q13153); settings: at 1 µM
[4] = target: Serine/threonine-protein kinase PAK 2 (Homo sapiens) (UniProt Q13177); settings: at 0.1 µM
[5] = target: Serine/threonine-protein kinase PAK 2 (Homo sapiens) (UniProt Q13177); settings: at 1 µM
[6] = target: Serine/threonine-protein kinase PAK 3 (Homo sapiens) (UniProt O75914); settings: at 0.1 µM
[7] = target: Serine/threonine-protein kinase PAK 3 (Homo sapiens) (UniProt O75914); settings: at 1 µM
[8] = target: Serine/threonine-protein kinase PAK 5 (Homo sapiens) (UniProt Q9P286); settings: at 0.1 µM
[9] = target: Serine/threonine-protein kinase PAK 5 (Homo sapiens) (UniProt Q9P286); settings: at 1 µM
[10] = target: Serine/threonine-protein kinase PAK 6 (Homo sapiens) (UniProt Q9NQU5); settings: at 0.1 µM
[11] = target: Serine/threonine-protein kinase PAK 6 (Homo sapiens) (UniProt Q9NQU5); settings: at 1 µM
[12] = tested on: Tyrosine-protein kinase ABL1 (Homo sapiens), P00519 [E255K]; settings: at 0.1 µM
[13] = tested on: Tyrosine-protein kinase ABL1 (Homo sapiens), P00519 [E255K]; settings: at 1 µM
[14] = tested on: Tyrosine-protein kinase ABL1 (Homo sapiens), P00519 [H396P]; settings: at 0.1 µM
[15] = tested on: Tyrosine-protein kinase ABL1 (Homo sapiens), P00519 [H396P]; settings: at 1 µM
[16] = tested on: Tyrosine-protein kinase ABL1 (Homo sapiens), P00519 [M351T]; settings: at 0.1 µM
[17] = tested on: Tyrosine-protein kinase ABL1 (Homo sapiens), P00519 [M351T]; settings: at 1 µM
[18] = tested on: Tyrosine-protein kinase ABL1 (Homo sapiens), P00519 [Q252H]; settings: at 0.1 µM
[19] = tested on: Tyrosine-protein kinase ABL1 (Homo sapiens), P00519 [Q252H]; settings: at 1 µM
[20] = tested on: Tyrosine-protein kinase ABL1 (Homo sapiens), P00519 [T315I]; settings: at 0.1 µM

Sequence of Serine/threonine-protein kinase PAK 6 (Homo sapiens) (Q9NQU5 whole entry, looked up): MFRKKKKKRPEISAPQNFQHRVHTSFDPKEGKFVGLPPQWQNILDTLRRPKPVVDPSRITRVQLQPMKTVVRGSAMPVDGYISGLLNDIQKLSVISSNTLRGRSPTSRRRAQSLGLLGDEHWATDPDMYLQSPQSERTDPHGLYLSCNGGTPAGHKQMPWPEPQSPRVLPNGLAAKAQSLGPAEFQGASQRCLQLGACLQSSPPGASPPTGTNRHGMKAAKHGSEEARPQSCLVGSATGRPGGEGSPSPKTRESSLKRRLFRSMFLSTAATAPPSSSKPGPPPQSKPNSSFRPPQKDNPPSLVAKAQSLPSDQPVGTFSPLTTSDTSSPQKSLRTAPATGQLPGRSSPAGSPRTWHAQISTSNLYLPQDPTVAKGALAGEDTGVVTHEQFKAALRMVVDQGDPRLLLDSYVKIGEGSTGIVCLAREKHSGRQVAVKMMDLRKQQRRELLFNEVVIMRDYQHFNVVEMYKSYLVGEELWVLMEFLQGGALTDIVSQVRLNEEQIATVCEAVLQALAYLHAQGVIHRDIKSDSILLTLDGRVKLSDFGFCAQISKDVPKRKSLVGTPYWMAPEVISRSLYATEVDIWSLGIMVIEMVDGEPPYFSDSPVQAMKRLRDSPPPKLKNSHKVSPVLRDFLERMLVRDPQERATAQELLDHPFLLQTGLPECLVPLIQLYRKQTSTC
Sequence of Serine/threonine-protein kinase 26 (Homo sapiens) (Q9P289 2-416 limits assumed): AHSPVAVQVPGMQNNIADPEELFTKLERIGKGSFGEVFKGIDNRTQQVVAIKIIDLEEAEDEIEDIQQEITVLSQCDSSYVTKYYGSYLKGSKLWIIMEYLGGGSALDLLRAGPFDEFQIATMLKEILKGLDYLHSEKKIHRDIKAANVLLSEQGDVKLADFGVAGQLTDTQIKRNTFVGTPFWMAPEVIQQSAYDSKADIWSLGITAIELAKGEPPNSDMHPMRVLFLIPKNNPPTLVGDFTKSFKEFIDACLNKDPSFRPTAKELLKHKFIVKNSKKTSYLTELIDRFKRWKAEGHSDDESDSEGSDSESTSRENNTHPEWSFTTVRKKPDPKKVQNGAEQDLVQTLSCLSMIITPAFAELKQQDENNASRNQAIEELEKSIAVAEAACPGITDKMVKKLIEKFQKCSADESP
Sequence of Serine/threonine-protein kinase PAK 1 (Homo sapiens) (Q13153 whole entry): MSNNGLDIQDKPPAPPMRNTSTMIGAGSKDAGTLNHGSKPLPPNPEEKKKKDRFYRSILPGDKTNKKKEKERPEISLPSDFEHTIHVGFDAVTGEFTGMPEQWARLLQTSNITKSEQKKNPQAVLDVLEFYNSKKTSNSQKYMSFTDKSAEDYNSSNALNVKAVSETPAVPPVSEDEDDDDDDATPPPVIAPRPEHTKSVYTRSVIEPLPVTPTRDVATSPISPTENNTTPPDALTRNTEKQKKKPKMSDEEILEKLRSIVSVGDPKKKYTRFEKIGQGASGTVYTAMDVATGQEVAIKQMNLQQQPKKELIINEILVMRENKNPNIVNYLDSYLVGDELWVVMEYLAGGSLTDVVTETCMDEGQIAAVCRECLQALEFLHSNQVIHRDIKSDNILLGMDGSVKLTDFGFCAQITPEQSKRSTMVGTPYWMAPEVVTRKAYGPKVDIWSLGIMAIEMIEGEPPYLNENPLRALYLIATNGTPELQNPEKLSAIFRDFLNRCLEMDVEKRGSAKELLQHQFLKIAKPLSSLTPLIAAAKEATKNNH
Sequence of Serine/threonine-protein kinase PAK 2 (Homo sapiens) (Q13177 whole entry): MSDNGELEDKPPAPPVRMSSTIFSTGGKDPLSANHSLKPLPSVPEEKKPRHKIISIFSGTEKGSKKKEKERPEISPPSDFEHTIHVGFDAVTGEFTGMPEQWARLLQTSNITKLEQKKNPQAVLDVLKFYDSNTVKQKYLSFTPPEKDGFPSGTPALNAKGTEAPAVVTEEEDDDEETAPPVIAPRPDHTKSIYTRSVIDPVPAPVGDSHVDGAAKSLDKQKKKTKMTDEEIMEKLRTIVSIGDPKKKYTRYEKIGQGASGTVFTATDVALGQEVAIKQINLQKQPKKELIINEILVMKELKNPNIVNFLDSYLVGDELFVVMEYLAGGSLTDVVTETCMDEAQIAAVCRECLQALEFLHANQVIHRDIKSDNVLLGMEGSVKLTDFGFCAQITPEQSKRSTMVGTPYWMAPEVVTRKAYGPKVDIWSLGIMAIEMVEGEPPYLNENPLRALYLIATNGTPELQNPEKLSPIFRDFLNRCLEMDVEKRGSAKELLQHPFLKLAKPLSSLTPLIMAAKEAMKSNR
Sequence of Serine/threonine-protein kinase PAK 3 (Homo sapiens) (O75914 whole entry, looked up): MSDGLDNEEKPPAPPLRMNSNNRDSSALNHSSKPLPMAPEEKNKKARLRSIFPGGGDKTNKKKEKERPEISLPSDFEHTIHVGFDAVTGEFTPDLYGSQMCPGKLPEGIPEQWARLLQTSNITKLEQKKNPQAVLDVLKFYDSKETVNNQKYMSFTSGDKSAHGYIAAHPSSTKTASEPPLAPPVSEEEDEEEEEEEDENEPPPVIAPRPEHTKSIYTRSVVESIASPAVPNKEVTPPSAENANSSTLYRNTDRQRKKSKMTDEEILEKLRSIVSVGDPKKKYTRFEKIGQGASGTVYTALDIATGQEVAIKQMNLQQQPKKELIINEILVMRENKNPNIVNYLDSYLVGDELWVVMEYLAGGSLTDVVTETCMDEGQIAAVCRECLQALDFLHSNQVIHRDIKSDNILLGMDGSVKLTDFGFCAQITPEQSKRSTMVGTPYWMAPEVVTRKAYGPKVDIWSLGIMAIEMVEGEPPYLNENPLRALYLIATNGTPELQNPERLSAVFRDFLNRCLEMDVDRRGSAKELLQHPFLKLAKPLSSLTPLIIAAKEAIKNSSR
Sequence of Serine/threonine-protein kinase PAK 5 (Homo sapiens) (Q9P286 whole entry, looked up): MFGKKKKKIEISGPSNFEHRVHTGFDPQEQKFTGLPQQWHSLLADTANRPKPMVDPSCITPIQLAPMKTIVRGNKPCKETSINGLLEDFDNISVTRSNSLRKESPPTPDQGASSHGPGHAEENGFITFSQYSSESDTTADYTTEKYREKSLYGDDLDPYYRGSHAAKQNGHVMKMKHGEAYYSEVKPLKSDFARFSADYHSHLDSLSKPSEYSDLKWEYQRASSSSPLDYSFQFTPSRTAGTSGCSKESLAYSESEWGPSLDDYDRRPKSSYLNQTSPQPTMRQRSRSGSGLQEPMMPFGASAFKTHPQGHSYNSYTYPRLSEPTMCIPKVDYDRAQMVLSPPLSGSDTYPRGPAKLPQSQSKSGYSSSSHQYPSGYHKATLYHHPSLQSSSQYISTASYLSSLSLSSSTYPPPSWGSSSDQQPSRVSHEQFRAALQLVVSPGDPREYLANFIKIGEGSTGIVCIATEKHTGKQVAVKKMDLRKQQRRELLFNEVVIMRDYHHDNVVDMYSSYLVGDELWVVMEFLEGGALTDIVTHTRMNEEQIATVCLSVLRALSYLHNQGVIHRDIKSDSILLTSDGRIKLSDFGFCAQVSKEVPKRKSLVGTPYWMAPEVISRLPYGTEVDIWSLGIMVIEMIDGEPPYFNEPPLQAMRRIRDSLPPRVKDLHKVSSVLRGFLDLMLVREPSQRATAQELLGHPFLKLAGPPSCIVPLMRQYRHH

Compound	inhibition [1]	inhibition [2]	inhibition [3]	inhibition [4]	inhibition [5]	inhibition [6]	inhibition [7]	inhibition [8]	inhibition [9]	inhibition [10]	inhibition [11]	inhibition [12]	inhibition [13]	inhibition [14]	inhibition [15]	inhibition [16]	inhibition [17]	inhibition [18]	inhibition [19]	inhibition [20]
CC(=O)Nc1cccc(C#Cc2cncnc2Nc2ccc(OCc3cccc(F)c3)c(Cl)c2)n1	2.51%	1.24%	0.67%	-0.89%	-0.09%	-0.61%	-0.35%	4.91%	9.12%	10.8%	0.8%	-0.61%	-0.48%	0.09%	1.6%	1.08%	3.88%	0.29%	3.02%	0.4%
COc1ccc(-c2ccncc2)cc1C(N)=O	-5.1%	4.54%	10%	2.37%	3.02%	5.3%	10.3%	5.08%	8.05%	-8.8%		2.26%	3.56%	4.08%	3.48%	-0.68%	-0.45%	3.19%	2.33%	2.27%
COc1ccc(-c2nn3ncccc3c2-c2ccnc(Nc3ccc(Cl)c(C(F)(F)F)c3)n2)cc1	0.3%	2.46%	0.59%	-0.08%	0.63%	2.32%	2.56%	1.71%	-1.65%	-0.34%	-4.72%	0.96%	5.54%	0.79%	8.65%	2.03%	26.5%	4.06%	18.9%	1.74%
CCN1CCC(CC(=O)Nc2n[nH]c3nc(-c4cccs4)c(Br)cc23)CC1	12%	-4.19%	-3.71%	-2.22%	-2.2%	-1.67%	-3.03%	0.15%	16.4%		-1.76%	-1.62%	2.21%	-0.27%	8.03%	-0.05%	4.95%	0.92%	11.6%	3.23%
CNC(=O)c1cncc(/C=C/c2c(Cl)cccc2Cl)c1	-0.15%	4.17%	11%	1.59%	0.88%	4.45%	5.48%	5.92%	6.55%		-7.96%	3.46%	33.3%	9.69%	47.2%	6.02%	42.2%	8.15%	41.9%	-0.11%
CN1CCC(C(=O)Nc2n[nH]c3nnc(-c4ccccc4)cc23)CC1	1.63%	10.6%	7.32%	1.19%	2.25%	5.86%	6.46%	3.31%	6.52%		-6.17%	1.81%	6.11%	4.23%	4.8%	2.25%	1.61%	3.6%	3.36%	3.4%
Nc1ncnc2occ(-c3ccc(NC(=O)Nc4cc(C(F)(F)F)cc(C(F)(F)F)c4)cc3)c12		4.71%	3.65%	2.1%	0.99%	2.26%	3.84%	1.39%	4.07%	1.06%	7.94%	3.79%	25.5%	18.5%	68.1%	48.5%	80.9%	45%	75.5%	42.5%
CCn1c(-c2nonc2N)nc2c(N3CCCC3)nccc21	0.92%	3.59%	-4.47%	-2.37%	-1.78%	-2.72%	-1.25%	-6.88%		8.95%	0.23%	-0.9%	-0.63%	0.1%	-1.53%	1.28%	-0.55%	1.69%	-0.47%	-0.16%
Cc1ccc(C(=O)NC2CCCCC2)cc1-c1ccc(C(=O)NCC2CC2)cc1	-1.45%	6.65%	4.6%	2.09%	1.97%	4.22%	4.44%	4.34%	13.6%	-2.81%	-8.15%	0.94%	-0.03%	4.41%	0.31%	3.58%	2.26%	3.13%	2.92%	1.36%
COc1ccccc1Nc1ncc(-c2ccccc2)o1	0.41%	10.5%	12.7%	1.73%	1.5%	6.21%	6.38%	-2.83%	-2.65%		-9.8%	3.77%	8%	6.53%	15.2%	2.78%	10.8%	5.47%	9.74%	2.77%
Nc1ncnc2occ(-c3ccc(NC(=O)Nc4cccc(C(F)(F)F)c4)cc3)c12	-4.13%	6.38%	5.2%	1.77%	1.5%	6.37%	5.54%	2.15%	3.35%	-0.62%	-2.37%	5.41%	38.8%	25.3%	76.8%	54.5%	85.1%	54.2%	81.6%	48.3%
NS(=O)(=O)c1ccc(N/N=C2\C(=O)Nc3ccc(C(=O)NCCc4c[nH]cn4)cc32)cc1	6.15%	3.1%	7.85%	1.34%	3.15%	4.63%	6.49%	2.86%	3.33%	10.1%	3.67%	5.1%	6.98%	3.97%	11.2%	4.18%	9.6%	5.47%	8.73%	3.68%
COc1cc2ncn(-c3cc(OCc4ccccc4C(F)(F)F)c(C(N)=O)s3)c2cc1OC		3.79%	7.26%	1.94%	1.77%	5.55%	5.02%	1.8%	2.59%	-0.96%	-0.46%	0.92%	13.5%	5.99%	23%	3.68%	19.2%	5.63%	21.9%	3.84%
Cn1cc(C=C2C(=O)Nc3cccnc32)c2ccccc21	1.1%	5.04%	6%	0.8%	0.31%	2.68%	3%	-6.57%	-5.19%	-3.53%	0.69%	5.17%	28.1%	7.05%	37.5%	3.06%	35.9%	6.07%	33.2%	8.02%
